FLuc inh: blocks purified firefly luciferase enzyme activity; P08659; purified P. pyralis luciferase, luminescence, biochemical; Potency, µM (highest dose often 115 µM), most hits filed as inhibitors; hit rate 2.5% among 76,000; AID 1347043; further: on the % scale 0 is the no-effect control and ±100 the full control effect; nearly all actives have a fitted effect of over 65% in size
Target sequence (P08659 whole entry, looked up): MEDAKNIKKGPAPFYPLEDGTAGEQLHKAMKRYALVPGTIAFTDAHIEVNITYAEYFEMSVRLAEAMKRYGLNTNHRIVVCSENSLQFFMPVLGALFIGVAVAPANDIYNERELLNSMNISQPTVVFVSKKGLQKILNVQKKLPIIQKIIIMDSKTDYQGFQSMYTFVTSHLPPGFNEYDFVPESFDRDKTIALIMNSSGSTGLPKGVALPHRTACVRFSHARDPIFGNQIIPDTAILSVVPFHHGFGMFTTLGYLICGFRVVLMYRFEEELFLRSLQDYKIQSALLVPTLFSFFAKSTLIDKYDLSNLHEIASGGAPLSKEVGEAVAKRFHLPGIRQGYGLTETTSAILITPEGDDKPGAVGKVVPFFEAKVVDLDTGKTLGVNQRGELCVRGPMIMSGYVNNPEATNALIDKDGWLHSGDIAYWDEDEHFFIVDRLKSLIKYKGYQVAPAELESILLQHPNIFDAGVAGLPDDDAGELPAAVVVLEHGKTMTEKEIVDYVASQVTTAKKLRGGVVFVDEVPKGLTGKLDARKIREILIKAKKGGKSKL
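Cell-free enzyme assay, 10nM P. pyralis luciferase, luciferin and ATP each at 10uM. Inhibition profiled over a 6-point titration, read as luminescence.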
3T3 cytotox: cytotoxic compounds in NIH 3T3 cells; NIH 3T3 viability, CellTiter-Glo ATP luminescence, 48-72 h; Potency, µM (doses to about 96.7 µM), for the others: top-dose activity change, negative = cytotoxicity, most hits filed as inhibitors; hit rate 4.3% among 94,000; further: on the % scale 0 is the no-effect control and ±100 the full control effect; nearly all actives have a fitted effect of over 55% in size
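Viability of NIH 3T3 cells after 48 or 72 hr compound treatment at 37 °C was assessed by CellTiter-Glo, with luminescence imaged following a 10 min room-temperature step.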
GPT2 inhibitor: blocks human glutamate pyruvate transaminase 2; AID 1671188; Recombinant GPT2, coupled pyruvate oxidase/HRP Amplex Red fluorescence; Potency, µM (doses to about 57.7 µM), inactives show top-dose activity change, negative = inhibition, hits mostly inhibitors; Q8TD30; hit rate 0.25% among 100,000; further: on the % scale 0 is the no-effect control and ±100 the full control effect; nearly all actives have a fitted effect of over 60% in size
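Inhibition is scored from Amplex Red fluorescence generated when pyruvate oxidase and HRP act on pyruvate released by GPT2. Reactions contain 10ng/uL enzyme, 250uM a-KG and 2mM L-alanine and run 30 min at room temperature.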
hNpr1 antagonist: blocks ANP-stimulated signaling of human Npr1 receptor. HEK293 hNpr1 GloSensor cGMP, ANP-stimulated luminescence. Potency, µM (doses to about 46.3 µM), without a hit: top-dose activity change, negative = inhibition, usual class: inhibitors. hit rate 1.6% among 76,000. AID 1347048; calls by dose curve; further: on the % scale 0 is the no-effect control and ±100 the full control effect; nearly all actives have a fitted effect of over 60% in size
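Compound pre-incubated 30 min at room temperature on GloSensor-loaded HEK293 cells stably carrying hNpr1 and the pGS-40F cGMP biosensor. Stimulation uses hNppA at 0.1 nM final; luminescence is taken at baseline and 20 min post-agonist.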
HEK cytotox: cytotoxic compounds in HEK 293 cells | HEK 293 viability, ATP luminescence (CellTiter-Glo), 48-72 h | Potency, µM (highest dose often 115 µM), for the others: at the top dose activity change, negative = cytotoxicity, hits mostly inhibitors | hit rate 6.6% among 94,000; further: on the % scale 0 is the no-effect control and ±100 the full control effect; nearly all actives have a fitted effect of over 60% in size
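Viability of HEK 293 cells, plated at 250 cells/well, was judged by cellular ATP after compound treatment for 48 or 72 hr. Luminescence was imaged 10 min after CellTiter-Glo addition at room temperature.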
NPR1 antag cnf: confirmation of human Npr1 natriuretic peptide receptor antagonists; shares compounds with hNpr1 antagonist; HEK293 hNpr1 cGMP GloSensor luminescence, ANP-stimulated; Potency, µM (highest dose often 57.6 µM), for the others: at the top dose activity change, negative = inhibition, actives largely listed as inhibitors; hit rate 76% among 1,400; AID 1347044; calls by dose curve; further: nearly all actives have a fitted effect of over 70% in size
Npr2 selectivity: antagonizes human Npr2, subtype selectivity check; shares compounds with hNpr1 antagonist; HEK293 hNpr2 GloSensor cGMP luminescence, CNP-stimulated; Potency, µM (doses to about 57.6 µM), inactives show at the top dose activity change, negative = inhibition, actives largely listed as inhibitors; hit rate 67% among 1,400; AID 1347046; calls by dose curve; further: nearly all actives have a fitted effect of over 70% in size
FLuc counter: counter-screen for Npr1 antagonists: firefly luciferase inhibitors; Potency, µM (titrated, usually from 57.6 µM), for the others: at the highest dose activity change, negative = inhibition, hits mostly inhibitors; AID 1347047; purified FLuc enzyme, luminescence, Km substrate; shares compounds with hNpr1 antagonist; hit rate 0.7% among 1,400; further: series mostly up to about 58 µM; 0% is about no effect
GloSensor ctrl: reduces cGMP signal in GloSensor control cells; shares compounds with hNpr1 antagonist; HEK293 GloSensor cGMP, SNP-stimulated, luminescence; Potency, µM (doses to about 57.6 µM), without a hit: at the top dose activity change, negative = inhibition, most hits filed as inhibitors; hit rate 69% among 1,400; AID 1347051; calls by dose curve; further: on the % scale 0 is the no-effect control and ±100 the full control effect; nearly all actives have a fitted effect of over 70% in size
An asterisk follows results filed as active; [ ] = remark or other dose. In the library only some 10% were active in any assay of this set; here they are far more common. Unless noted, the call rests on the fitted dose curve; in most records, active means well fitted curve in the direction sought with a large enough effect; inconclusive means small, poorly fitted or top-dose-only effect, or another doubt; inactive means no such curve, though single readings can be large; an effect the other way counts as inactive or inconclusive. Potency means the concentration at half of the fitted maximal effect.

COc1ccc(CN2C[C@H]3CN(Cc4ccc(C)cc4)CCN3C2=O)cc1 was read as FLuc inh inactive, 3T3 cytotox inconclusive, GPT2 inhibitor -4%[88.5 µM], hNpr1 antagonist 18µM*, HEK cytotox inconclusive, NPR1 antag cnf 18µM*, Npr2 selectivity 22µM*, FLuc counter -8%[86.2 µM] and GloSensor ctrl 20µM*.
CC(C)c1ccc(CNC(=O)c2ccc(CN3C(=O)NC4(CCOCC4)C3=O)cc2)cc1 was read as FLuc inh inactive, 3T3 cytotox inconclusive, GPT2 inhibitor inactive, hNpr1 antagonist 7.1µM*, HEK cytotox inconclusive, NPR1 antag cnf 19µM*, Npr2 selectivity 19µM*, FLuc counter -2% and GloSensor ctrl 15µM*.
For CCN(Cc1cccc2cnccc12)CC1CCCN(CCc2cccc(F)c2)C1 (stereo not given) the results were FLuc inh inactive, 3T3 cytotox 40µM*, GPT2 inhibitor -7%, hNpr1 antagonist inconclusive, HEK cytotox 18µM*, NPR1 antag cnf 24µM*, Npr2 selectivity 19µM*, FLuc counter -2% and GloSensor ctrl -1%.
`CN(C)c1cc(N2CCCC(NC(=O)Cc3cccc(F)c3)C2)ncn1` (stereo not given) gave FLuc inh inactive, 3T3 cytotox -6%, GPT2 inhibitor inactive, hNpr1 antagonist 2% and HEK cytotox -18%.
COc1ccc(C(=O)NCc2nnc3cc(-c4nc(C(C)C)no4)ccn23)cc1F was read as FLuc inh inactive, 3T3 cytotox -10%, GPT2 inhibitor inactive, hNpr1 antagonist -5% and HEK cytotox -33%.
Screening Cn1cc(CC(=O)N2CCCc3ncc(C(=O)N4CCC(c5ccccc5)CC4)cc32)c2ccccc21 returned FLuc inh inactive, 3T3 cytotox inconclusive, GPT2 inhibitor -2%, hNpr1 antagonist 16µM*, HEK cytotox 40µM*, NPR1 antag cnf 22µM*, Npr2 selectivity 22µM*, FLuc counter 6% and GloSensor ctrl 19µM*.
For O=C(c1ccc(F)cc1)N1CCC(n2cc(-c3nc(-c4ccccc4)no3)nn2)CC1 the results were FLuc inh inactive, 3T3 cytotox inconclusive, GPT2 inhibitor inactive, hNpr1 antagonist inconclusive, HEK cytotox inconclusive, NPR1 antag cnf inconclusive, Npr2 selectivity inconclusive, FLuc counter -17% and GloSensor ctrl 24µM*.
Screening CC(=O)NC1(C)CCN(Cc2ccc(-c3ccc(N4CCOCC4)cc3)cc2)C1 (stereo not given) returned FLuc inh inconclusive, 3T3 cytotox inconclusive, GPT2 inhibitor 1%[88.5 µM], hNpr1 antagonist -14%[70.6 µM] and HEK cytotox inconclusive.
For CCN1CCN(C(=O)c2cc(-c3ccc(C)cc3)cn2CC)CC1 the results were FLuc inh inactive, 3T3 cytotox inconclusive, GPT2 inhibitor inactive, hNpr1 antagonist 1% and HEK cytotox inconclusive.
O=C1N[C@H](CC(=O)N2CCC(c3ccccc3)C2)C(=O)Nc2ccccc21 (stereo not given in full) was read as FLuc inh inactive, 3T3 cytotox inactive, GPT2 inhibitor inactive, hNpr1 antagonist 6% and HEK cytotox 10%.
For Clc1ccc(C2Cn3nnc(-c4nc(C5CC5)no4)c3CO2)cc1 (stereo not given) the results were FLuc inh inactive, 3T3 cytotox inconclusive, GPT2 inhibitor inactive, hNpr1 antagonist inconclusive, HEK cytotox inconclusive, NPR1 antag cnf inconclusive, Npr2 selectivity -22%, FLuc counter 4% and GloSensor ctrl 1%.
Cc1csc(NC(=O)C2CC(=O)N(c3n[nH]c4ccccc34)C2)n1 (stereo not given) was read as FLuc inh inactive, 3T3 cytotox -11%, GPT2 inhibitor -11%, hNpr1 antagonist -1% and HEK cytotox -19%.
For Cc1nccc(N2CCC(Oc3cnc4c(ccn4CCN[S+](C)(=O)[O-])c3)CC2)n1 the results were FLuc inh inactive, 3T3 cytotox inconclusive, GPT2 inhibitor 3%[88.5 µM], hNpr1 antagonist 28µM*, HEK cytotox inconclusive, NPR1 antag cnf 31µM*, Npr2 selectivity 35µM*, FLuc counter -2%[86.2 µM] and GloSensor ctrl 25µM*.
`CC(C)c1nc2c(c(-c3ccc(Cl)cc3)n1)CN(C(=O)C1CC1)CC2` gave 3T3 cytotox -9%, GPT2 inhibitor -2% and HEK cytotox -6%.
`CCNC(=O)N1CCCC(n2c(C)cnc2C2CC2)C1` (stereo not given) gave FLuc inh inactive, 3T3 cytotox -5%, GPT2 inhibitor -6%, hNpr1 antagonist 2% and HEK cytotox -17%.
Screening CC1=C[C@@H](CNC(=O)CCC(=O)O)[C@H](C(C)C)C[C@H]1CC(=O)N(C)Cc1ccccc1 returned FLuc inh inactive, 3T3 cytotox -14%[174 µM], GPT2 inhibitor inactive, hNpr1 antagonist 0%[70.6 µM] and HEK cytotox -7%[172 µM].
Screening COc1cccc(-c2cc3c(=O)n(CCNC(=O)c4ccccc4F)ccn3n2)c1 returned FLuc inh inconclusive, 3T3 cytotox -28%, GPT2 inhibitor -4%, hNpr1 antagonist -8% and HEK cytotox inconclusive.
Screening CC(C)c1ccc(CN2CCC3(CC2)OCCN(c2ccc(F)cc2)C3=O)cc1 returned FLuc inh inactive, 3T3 cytotox inconclusive, GPT2 inhibitor 2%[88.5 µM], hNpr1 antagonist 22µM*, HEK cytotox inconclusive, NPR1 antag cnf 35µM*, Npr2 selectivity 31µM*, FLuc counter -2%[86.2 µM] and GloSensor ctrl 35µM*.
